Experimental data: PubChem BioAssay (NCATS)
Results filed as inconclusive are left out. The source made the active and inactive calls. Unless noted, calls come from the whole dose curve; as a rule, active = well fitted curve in the direction sought with a large enough effect; inconclusive = small, poorly fitted or top-dose-only effect, or another doubt; inactive = no such curve, though single readings can be large; an effect the other way counts as inactive or inconclusive.

Columns and labels:
[1] = biological target: Galactokinase (Homo sapiens) (UniProt P51570); assay: qHTS Validation Assay for Inhibitors of Human Galactokinase (GALK) (AID 493189); note: 0% is about no effect
In short: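 Compounds were pin-transferred into ATP buffer, then GALK-galactose mix was added (final 5 nM enzyme, 100 uM galactose, 35 uM ATP). After 1 h at room temperature, remaining ATP was measured luminescently.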

[2] = Validation screen for small molecules that induce DNA re-replication in SW480 colon adenocarcinoma cells (AID 504364); note: 0% is about no effect
In short: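 Image-based DNA content read-out: Hoechst stain 40 min, total nuclear fluorescence intensity (ex 405 nm, em 500-530 nm) after 48 h compound exposure of 250 SW480 cells/well at 37 C, 5% CO2, versus DMSO vehicle.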

[3] = biological target: Peptidyl-prolyl cis-trans isomerase NIMA-interacting 1 (Homo sapiens) (UniProt Q13526); assay: qHTS Validation Assay to Find Inhibitors of Pin1 (AID 504536; active = well fitted inhibition curve with a large enough effect in the polarisation, with a control signal flat, not every such curve was filed as active; the % refers to the polarisation; note: potency is the fitted concentration of half-maximal effect)
In short: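 Fluorescence polarization competition: compounds (titration) displace HiFluor-488-labeled Pin1-1b peptide from Pin1 (0.3 uM final) in pH 7.5 HEPES buffer with DTT, 10 min at room temperature; %Activity normalized to no-enzyme wells, curves fitted.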

[4] = biological target: Phosphoglycerate kinase, glycosomal (Trypanosoma brucei brucei) (UniProt P07378); assay: qHTS Validation Assay to Find Inhibitors of Phosphoglycerate Kinase (AID 504547); note: potency is the fitted concentration of half-maximal effect
In short: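 Compounds are pinned into the substrate/PGK mixture, and GAPDH (100nM final) is added to start the reaction by producing 1,3-BPG. After 60 minutes at room temperature, Kinase-Glo Plus is added and luminescence is measured 10 minutes later.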

[5] = biological target: phosphoglycerate mutase (Leishmania major) (UniProt Q4Q090); assay: qHTS Validation Assay to Find Inhibitors of Phosphoglycerate Mutase (AID 504548); details: Potency: inhibition qHTS; note: series mostly up to about 58 µM; % is set by controls: 0 for no effect and ±100 for the full control effect
In short: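 Lm PGAM at 1.25 nM final with substrate in 100 mM TEA pH 7.6, 5 mM MgCl2, 0.01% Tween-20; 45 min at room temperature. Kinase-GloPlus added, 10 min, end-point luminescence read.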

[6] = Inducers of the Endoplasmic Reticulum Stress Response (ERSR) in human glioma: Validation (AID 504836); note: 0% is about no effect
In short: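 Stably transfected U87-MG glioma cells carrying a GRP78-based luciferase sensor; 16 h compound incubation. Luminescence end-point read 10 min after Bright-Glo addition at room temperature.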

[7] = biological target: Ubiquitin carboxyl-terminal hydrolase 1 (Homo sapiens) (UniProt O94782); assay: Inhibitors of USP1/UAF1: Pilot qHTS (AID 504865); note: nearly all actives have a fitted effect of over 35% in size; note: potency is the fitted concentration of half-maximal effect
In short: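 Kinetic fluorescence assay: 1nM USP1/UAF1, 15 min compound preincubation, then 150nM Ub-Rho; 480/540 nm.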

[8] = qHTS for Inhibitors of ATXN expression: Validation of Cytotoxic Assay (AID 588349); note: % is set by controls: 0 for no effect and ±100 for the full control effect
In short: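 Cytotoxicity counter-screen: ATP-based luminescent viability (CellTiter Glo) after 72 hr exposure of HEK293 cells to a compound titration at 37 degrees C.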

[9] = qHTS for Inhibitors of ATXN expression: Validation (AID 588378); note: series mostly up to about 57 µM; % is set by controls: 0 for no effect and ±100 for the full control effect; nearly all actives have a fitted effect of over 75% in size
In short: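 Validation of ATXN2 expression inhibitors uses a cell-based luciferase fusion reporter in HEK293 cells, with 24 h compound exposure and paired viability (fluorescence) and reporter (luminescence) end-point reads.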

[10] = biological target: Estrogen receptor (Homo sapiens) (UniProt P03372); assay: qHTS assay for small molecule antagonists of estrogen receptor alpha signaling (AID 588513; active = well fitted curve in the direction sought with a large enough effect in the signal ratio, with a control signal flat, not every such curve was filed as active; the % refers to the signal ratio; note: % is set by controls: 0 for no effect and ±100 for the full control effect)
In short: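 Cells were plated at 5000/well and incubated 4 h at 37 C. Compounds were added as 1:2 dilution series, duplicates. 17-beta-estradiol (0.5nM final) was added for 18 h before CCF4 detection.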

[11] = biological target: Estrogen receptor (Homo sapiens) (UniProt P03372); assay: qHTS assay for small molecule agonists of estrogen receptor alpha signaling (AID 588514; calls by dose curve;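 note: 0% = vehicle only and 100% = reference agonist; nearly all actives have a fitted effect of over 70% in size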)
In short: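 EC50 and efficacy came from Hill fits of beta-lactamase reporter signal (CCF4 dye, 2 h at room temperature) scaled between DMSO and 20 nM 17-beta-estradiol. Agonist mode: HEK293 ER-alpha-UAS-bla cells in charcoal/dextran-stripped serum medium, 18 h compound exposure at 37 C.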

[12] = biological target: Bile acid receptor (Homo sapiens) (UniProt Q96RI1); assay: qHTS assay for small molecule agonists of farnesoid X receptor signaling (AID 588527; calls by dose curve;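 note: series mostly up to about 77 µM; 0% = vehicle basal and 100% = reference agonist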); details: HEK293T FXR-UAS-bla, beta-lactamase ratio, 16 h; stronger effect = higher value
In short: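 FXR-UAS-bla HEK293T cells (10% dialyzed FBS) preincubated 5-7 h at 37 C, then compounds at up to 92 uM for 16 h at 37 C. CCF4 beta-lactamase read-out after 2 h RT. Normalized to chenodeoxycholic acid (100 uM) and DMSO; Hill fit gave EC50 and efficacy.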

[13] = biological target: Glucocorticoid receptor (Homo sapiens) (UniProt P04150); assay: qHTS assay for small molecule agonists of glucocorticoid receptor signaling (AID 588532; active = well fitted curve in the direction sought with a large enough effect in the signal ratio, with a control signal flat; the % refers to the signal ratio;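 note: 100% = dexamethasone at 0.1 µM and 0% = DMSO only wells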); details: HeLa MMTV-bla, beta-lactamase ratio, agonist, 18 h; stronger effect = higher value; percent of dexamethasone control, DMSO zero
In short: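 MMTV-bla HeLa beta-lactamase reporter cells in 1% charcoal/dextran FBS medium, compounds up to 92 uM for 18 h at 37 C, CCF4 readout; normalized to 0.1 uM dexamethasone (100%), EC50 and efficacy from Hill fits.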

[14] = biological target: Glucocorticoid receptor (Homo sapiens) (UniProt P04150); assay: qHTS assay for small molecule antagonists of glucocorticoid receptor signaling (AID 588533; active = well fitted inhibition curve with a large enough effect in the signal ratio, with a control signal flat, not every such curve was filed as active; the % refers to the signal ratio;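 note: cells stimulated with 2 nM dexamethasone as agonist; % is set by controls: 0 for no effect and ±100 for the full control effect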)
In short: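 Antagonist-mode qHTS: compound titrations added to GRE-bla HeLa cells, then dexamethasone 2 nM final; 18 h, 37 C. CCF4 FRET fluorescence normalized to dexamethasone and DMSO; IC50 from Hill fit.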

[15] = biological target: Peroxisome proliferator-activated receptor gamma (Homo sapiens) (UniProt P37231); assay: qHTS assay for small molecule agonists of peroxisome proliferator-activated receptor gamma signaling (AID 588536; active = well fitted curve in the direction sought with a large enough effect in the signal ratio, with a control signal flat, not every such curve was filed as active; the % refers to the signal ratio;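 note: 0% = DMSO basal wells and 100% = rosiglitazone at 2 µM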)
In short: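 Cells were plated and held 6–6.5 h at 37 C, then compounds were added as a titration series. After a further 16 h, CCF4 dye was loaded for 2 h at room temperature and emission at 460/530 nm recorded.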

[16] = biological target: Bile acid receptor (Homo sapiens) (UniProt Q96RI1); assay: qHTS assay for small molecule antagonists of farnesoid X receptor signaling (AID 588526; calls by dose curve; note: % is set by controls: 0 for no effect and ±100 for the full control effect)
In short: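 Antagonist mode: titrated compounds tested against chenodeoxycholic acid stimulation (normalized to 50 uM CDCA and DMSO) in GeneBLAzer HEK293T cells for 16 h. Beta-lactamase read by CCF4 fluorescence; IC50 from Hill fits.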

[17] = biological target: Androgen receptor (Homo sapiens) (UniProt P10275); assay: qHTS assay for small molecule agonists of androgen receptor signaling (AID 588515; active = well fitted curve in the direction sought with a large enough effect in the signal ratio, with a control signal flat; the % refers to the signal ratio; note: % is set by controls: 0 for no effect and ±100 for the full control effect); details: AR-UAS-bla HEK293, beta-lactamase ratio, agonist 16 h; stronger effect = higher value
In short: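 Stimulation of an AR-responsive β-lactamase reporter in GripTite HEK293 cells was measured after 16 h compound exposure at 37 °C, via CCF4 fluorescence after 2 h RT. EC50 from Hill fits, normalized to R1881 at 30 nM.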

[18] = biological target: Androgen receptor (Homo sapiens) (UniProt P10275); assay: qHTS assay for small molecule antagonists of androgen receptor signaling (AID 588516; active = well fitted curve in the direction sought with a large enough effect in the signal ratio, with a control signal flat, not every such curve was filed as active; the % refers to the signal ratio; note: % is set by controls: 0 for no effect and ±100 for the full control effect)
In short: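 Antagonist-mode qHTS: inhibition of R1881 (10 nM)-driven beta-lactamase expression in GripTite HEK 293 cells is measured after 16 h; values are Hill-derived IC50s normalized between R1881 and DMSO wells.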

Chain of Estrogen receptor (Homo sapiens) (P03372 whole entry, looked up): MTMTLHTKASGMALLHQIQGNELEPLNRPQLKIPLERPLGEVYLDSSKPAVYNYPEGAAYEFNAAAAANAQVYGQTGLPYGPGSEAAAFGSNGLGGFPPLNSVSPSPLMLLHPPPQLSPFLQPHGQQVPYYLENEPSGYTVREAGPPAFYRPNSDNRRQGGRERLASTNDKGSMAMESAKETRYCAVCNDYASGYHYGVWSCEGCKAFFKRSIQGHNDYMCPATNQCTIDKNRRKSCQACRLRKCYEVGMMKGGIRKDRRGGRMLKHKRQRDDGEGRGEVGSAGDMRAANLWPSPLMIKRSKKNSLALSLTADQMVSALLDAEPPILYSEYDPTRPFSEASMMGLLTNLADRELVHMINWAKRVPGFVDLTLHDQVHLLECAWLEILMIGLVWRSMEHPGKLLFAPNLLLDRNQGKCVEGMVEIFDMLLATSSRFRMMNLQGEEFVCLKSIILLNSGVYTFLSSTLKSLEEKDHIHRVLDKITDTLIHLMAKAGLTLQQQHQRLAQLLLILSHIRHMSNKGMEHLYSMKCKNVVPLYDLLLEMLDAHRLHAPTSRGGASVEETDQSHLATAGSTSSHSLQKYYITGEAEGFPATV
Chain of phosphoglycerate mutase (Leishmania major) (Q4Q090 1-553): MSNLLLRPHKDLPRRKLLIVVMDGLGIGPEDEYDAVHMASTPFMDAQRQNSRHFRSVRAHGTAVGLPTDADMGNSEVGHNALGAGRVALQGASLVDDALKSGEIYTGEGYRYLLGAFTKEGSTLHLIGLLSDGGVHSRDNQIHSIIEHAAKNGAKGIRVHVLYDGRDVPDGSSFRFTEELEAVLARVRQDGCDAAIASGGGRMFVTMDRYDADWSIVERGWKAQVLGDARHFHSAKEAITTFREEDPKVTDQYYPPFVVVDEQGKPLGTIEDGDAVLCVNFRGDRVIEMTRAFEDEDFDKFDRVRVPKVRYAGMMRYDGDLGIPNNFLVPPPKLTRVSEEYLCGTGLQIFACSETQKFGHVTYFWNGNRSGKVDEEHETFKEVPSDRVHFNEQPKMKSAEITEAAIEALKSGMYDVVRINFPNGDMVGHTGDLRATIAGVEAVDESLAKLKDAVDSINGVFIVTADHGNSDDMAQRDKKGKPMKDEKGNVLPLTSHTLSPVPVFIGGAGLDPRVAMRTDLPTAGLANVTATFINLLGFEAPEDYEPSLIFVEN
Chain of Peroxisome proliferator-activated receptor gamma (Homo sapiens) (P37231 whole entry, looked up): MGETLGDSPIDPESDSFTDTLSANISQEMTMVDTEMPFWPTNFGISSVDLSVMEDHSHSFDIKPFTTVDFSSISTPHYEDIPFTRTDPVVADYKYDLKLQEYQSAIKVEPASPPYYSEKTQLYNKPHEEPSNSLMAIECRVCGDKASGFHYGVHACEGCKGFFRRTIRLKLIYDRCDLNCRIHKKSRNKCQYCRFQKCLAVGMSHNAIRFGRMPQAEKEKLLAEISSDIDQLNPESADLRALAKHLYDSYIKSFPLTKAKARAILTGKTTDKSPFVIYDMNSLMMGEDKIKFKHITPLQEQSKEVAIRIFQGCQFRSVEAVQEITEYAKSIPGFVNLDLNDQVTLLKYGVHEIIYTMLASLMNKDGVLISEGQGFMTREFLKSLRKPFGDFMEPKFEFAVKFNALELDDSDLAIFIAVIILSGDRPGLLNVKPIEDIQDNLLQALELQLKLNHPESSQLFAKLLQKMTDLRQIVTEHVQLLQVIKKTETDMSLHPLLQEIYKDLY
Chain of Peptidyl-prolyl cis-trans isomerase NIMA-interacting 1 (Homo sapiens) (Q13526 whole entry, looked up): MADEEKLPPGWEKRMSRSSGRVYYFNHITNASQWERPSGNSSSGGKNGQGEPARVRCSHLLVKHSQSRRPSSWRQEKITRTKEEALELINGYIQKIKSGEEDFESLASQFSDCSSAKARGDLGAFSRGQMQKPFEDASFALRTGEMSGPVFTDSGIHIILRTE
Chain of Ubiquitin carboxyl-terminal hydrolase 1 (Homo sapiens) (O94782 whole entry, looked up): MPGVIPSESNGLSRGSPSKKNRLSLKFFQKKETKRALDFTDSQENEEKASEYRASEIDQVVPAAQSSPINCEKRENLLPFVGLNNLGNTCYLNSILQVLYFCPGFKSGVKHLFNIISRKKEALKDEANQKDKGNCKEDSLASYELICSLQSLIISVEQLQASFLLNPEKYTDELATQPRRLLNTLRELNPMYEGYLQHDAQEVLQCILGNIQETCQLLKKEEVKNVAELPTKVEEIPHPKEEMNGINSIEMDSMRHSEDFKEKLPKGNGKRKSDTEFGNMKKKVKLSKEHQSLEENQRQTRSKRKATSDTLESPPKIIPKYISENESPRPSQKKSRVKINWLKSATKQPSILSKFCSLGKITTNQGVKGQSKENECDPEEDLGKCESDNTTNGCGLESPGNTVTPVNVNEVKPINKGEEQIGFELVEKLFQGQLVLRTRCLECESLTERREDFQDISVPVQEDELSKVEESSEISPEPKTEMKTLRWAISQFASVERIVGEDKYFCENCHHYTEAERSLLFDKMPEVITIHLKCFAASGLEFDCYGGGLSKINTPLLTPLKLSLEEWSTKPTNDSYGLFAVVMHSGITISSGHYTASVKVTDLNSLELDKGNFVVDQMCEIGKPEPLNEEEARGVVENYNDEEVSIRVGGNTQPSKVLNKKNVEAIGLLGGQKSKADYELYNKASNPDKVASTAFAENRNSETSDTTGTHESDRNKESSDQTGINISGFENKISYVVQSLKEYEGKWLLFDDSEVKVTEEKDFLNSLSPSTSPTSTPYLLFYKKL
Chain of Phosphoglycerate kinase, glycosomal (Trypanosoma brucei brucei) (P07378 whole entry, looked up): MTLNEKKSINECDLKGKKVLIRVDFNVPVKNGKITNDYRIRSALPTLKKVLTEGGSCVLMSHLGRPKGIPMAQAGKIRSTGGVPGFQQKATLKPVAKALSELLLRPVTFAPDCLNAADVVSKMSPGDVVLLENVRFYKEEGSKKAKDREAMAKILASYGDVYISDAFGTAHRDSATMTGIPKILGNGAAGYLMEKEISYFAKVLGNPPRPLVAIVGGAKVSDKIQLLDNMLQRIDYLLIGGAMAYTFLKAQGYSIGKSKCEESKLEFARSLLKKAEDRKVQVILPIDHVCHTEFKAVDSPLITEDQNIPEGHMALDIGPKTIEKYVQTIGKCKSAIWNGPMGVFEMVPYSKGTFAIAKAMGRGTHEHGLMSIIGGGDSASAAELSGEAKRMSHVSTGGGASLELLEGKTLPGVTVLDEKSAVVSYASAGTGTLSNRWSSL
Chain of Galactokinase (Homo sapiens) (P51570 whole entry, looked up): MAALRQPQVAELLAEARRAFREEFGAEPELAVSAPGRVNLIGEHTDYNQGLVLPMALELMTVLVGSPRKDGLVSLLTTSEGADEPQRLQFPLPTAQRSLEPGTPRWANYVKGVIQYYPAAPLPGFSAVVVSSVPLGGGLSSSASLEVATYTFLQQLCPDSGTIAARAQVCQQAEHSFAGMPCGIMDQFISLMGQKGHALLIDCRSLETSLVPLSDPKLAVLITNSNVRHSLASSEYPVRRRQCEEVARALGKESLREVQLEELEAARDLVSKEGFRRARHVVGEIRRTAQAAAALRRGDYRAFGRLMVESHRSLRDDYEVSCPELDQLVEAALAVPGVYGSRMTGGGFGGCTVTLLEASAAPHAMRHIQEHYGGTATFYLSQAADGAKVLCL
Chain of Glucocorticoid receptor (Homo sapiens) (P04150 whole entry, looked up): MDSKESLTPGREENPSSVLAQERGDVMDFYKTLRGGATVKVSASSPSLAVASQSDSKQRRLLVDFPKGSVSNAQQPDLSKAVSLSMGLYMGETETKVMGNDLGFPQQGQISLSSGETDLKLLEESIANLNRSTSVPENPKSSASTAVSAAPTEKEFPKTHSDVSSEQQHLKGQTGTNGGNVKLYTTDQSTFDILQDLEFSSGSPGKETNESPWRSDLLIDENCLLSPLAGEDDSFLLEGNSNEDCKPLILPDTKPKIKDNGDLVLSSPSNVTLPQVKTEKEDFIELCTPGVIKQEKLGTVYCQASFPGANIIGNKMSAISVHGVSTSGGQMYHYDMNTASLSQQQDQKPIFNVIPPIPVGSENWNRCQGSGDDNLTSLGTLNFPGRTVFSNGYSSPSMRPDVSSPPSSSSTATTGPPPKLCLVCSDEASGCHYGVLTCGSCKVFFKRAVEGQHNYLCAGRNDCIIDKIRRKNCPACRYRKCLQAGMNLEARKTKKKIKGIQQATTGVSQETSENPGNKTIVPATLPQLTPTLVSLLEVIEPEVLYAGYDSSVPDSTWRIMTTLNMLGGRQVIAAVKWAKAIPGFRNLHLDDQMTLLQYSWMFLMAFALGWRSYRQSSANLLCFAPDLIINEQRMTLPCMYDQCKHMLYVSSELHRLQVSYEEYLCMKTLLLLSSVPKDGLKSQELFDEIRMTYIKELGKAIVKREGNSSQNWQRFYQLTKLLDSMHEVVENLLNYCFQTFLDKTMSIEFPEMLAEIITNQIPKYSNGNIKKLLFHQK
Chain of Bile acid receptor (Homo sapiens) (Q96RI1 whole entry, looked up): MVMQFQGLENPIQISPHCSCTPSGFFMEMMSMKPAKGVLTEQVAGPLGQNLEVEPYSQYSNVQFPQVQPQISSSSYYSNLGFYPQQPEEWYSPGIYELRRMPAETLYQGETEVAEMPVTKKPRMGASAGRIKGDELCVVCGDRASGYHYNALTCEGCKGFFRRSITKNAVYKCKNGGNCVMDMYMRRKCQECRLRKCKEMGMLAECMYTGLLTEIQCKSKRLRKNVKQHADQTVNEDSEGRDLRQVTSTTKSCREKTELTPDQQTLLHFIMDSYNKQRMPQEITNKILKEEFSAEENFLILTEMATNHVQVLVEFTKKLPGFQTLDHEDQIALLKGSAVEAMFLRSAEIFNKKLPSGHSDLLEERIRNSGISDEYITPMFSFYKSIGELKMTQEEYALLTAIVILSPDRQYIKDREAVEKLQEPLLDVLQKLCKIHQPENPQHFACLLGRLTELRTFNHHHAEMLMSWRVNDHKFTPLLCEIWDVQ

COc1ccc2c(c1)C13CCCCC1C(C2)N(C)CC3 (stereo not drawn)
inactive: outcome [1] | Potency [2] | Potency [3] | Potency [4] | Potency [5] | outcome [6] | Potency [7] | Potency [8]

OC1CCCCC1N1CCC(c2ccccc2)CC1 (stereo not drawn)
inactive: outcome [1] | Potency [2] | Potency [3] | Potency [4] | Potency [5] | outcome [6] | Potency [7] | Potency [8] | Potency [9]

NC(N)=Nc1ccc2[nH]c3c(c2c1)C[C@@]1(O)[C@H]2Cc4ccc(O)c5c4[C@@]1(CCN2CC1CC1)[C@H]3O5
active: Potency [7] 79.4 µM
inactive: outcome [1] | Potency [2] | Potency [3] | Potency [4] | Potency [5] | outcome [6]

N[C@@H](Cn1oc(=O)[nH]c1=O)C(=O)O
inactive: outcome [1] | Potency [2] | Potency [3] | Potency [4] | Potency [5] | outcome [6] | Potency [7] | Potency [8] | Potency [9]

CC(N)[C@H](O)c1ccc(O)c(O)c1 (stereo partly drawn)
active: Potency [3] 13.5 µM | Potency [4] 7.57 µM
inactive: outcome [1] | Potency [2] | Potency [5] | outcome [6] | Potency [7] | Potency [8] | Potency [9]

c1ccc2c(N3CCNCC3)cccc2c1
inactive: outcome [1] | Potency [2] | Potency [3] | Potency [4] | Potency [5] | outcome [6] | Potency [7] | Potency [8]

NCCc1c[nH]c2ccc(C(N)=O)cc12
inactive: outcome [1] | Potency [2] | Potency [3] | Potency [4] | Potency [5] | outcome [6] | Potency [7] | Potency [8] | Potency [9]

CCN(CCCl)Cc1ccccc1Br
inactive: outcome [1] | Potency [2] | Potency [3] | Potency [4] | Potency [5] | outcome [6] | Potency [7] | Potency [8] | Potency [9]

Clc1cc(I)cc(Cl)c1NC1=NCCN1
inactive: outcome [1] | Potency [2] | Potency [3] | Potency [4] | Potency [5] | outcome [6] | Potency [7] | Potency [8] | Potency [9]

NC(CCCCCP(=O)(O)O)C(=O)O (stereo not drawn)
inactive: outcome [1] | Potency [2] | Potency [3] | Potency [4] | Potency [5] | outcome [6] | Potency [7] | Potency [8] | Potency [9]

COc1ccc(CNC(=O)/C=C/c2ccc3[nH]cc(CCN(C)C)c3c2)cc1
inactive: outcome [1] | Potency [2] | Potency [3] | Potency [4] | Potency [5] | outcome [6] | Potency [7] | Potency [8]

CN1CCC(c2c[nH]c3ccc(O)cc23)CC1
inactive: outcome [1] | Potency [2] | Potency [3] | Potency [4] | Potency [5] | outcome [6] | Potency [7] | Potency [8] | Potency [9]

CCCN1CCCC2Cc3[nH]ncc3CC21 (stereo not drawn)
inactive: outcome [1] | Potency [2]

CCCn1c(=O)c2[nH]c(C3CCCC3)nc2n(CCCOC(=O)c2ccc(S(=O)(=O)F)cc2)c1=O
inactive: outcome [1] | Potency [2] | Potency [3] | Potency [4] | Potency [5] | outcome [6] | Potency [7] | Potency [8] | Potency [9]

NC(=O)CI
inactive: outcome [1] | Potency [2] | Potency [3] | Potency [4] | Potency [5] | outcome [6] | Potency [7] | Potency [8] | Potency [9]

CCCN(CCC)[C@H]1CCc2c(F)ccc(O)c2C1
inactive: outcome [1] | Potency [2] | Potency [3] | Potency [4] | Potency [5] | outcome [6] | Potency [7] | Potency [8] | Potency [9]

C[N+](C)(C)CC#CCN1CCCC1=O
inactive: outcome [1] | Potency [2] | Potency [3] | Potency [4] | Potency [5] | outcome [6] | Potency [7] | Potency [8] | Potency [9]

COc1cc(CC(C)N)c(OC)cc1I (stereo not drawn)
inactive: outcome [1] | Potency [2] | Potency [3] | Potency [4] | Potency [5] | outcome [6] | Potency [7]

NNC(N)=O
inactive: Potency [10] | Potency [11] | activation [12] -1.54% | activation [13] -1.3% | Potency [14] | outcome [15]

O=C(O)c1cc[c]([Hg][Cl])cc1
inactive: Potency [11] | Potency [16] | activation [12] 1.46% | activation [13] 5.77% | Potency [14]

COc1ccc2c(c1OC)C(=O)OC2C1c2cc3c(cc2CCN1C)OCO3 (stereo not drawn)
inactive: activation [17] -2.23% | outcome [18] | outcome [15]

O=C1C=CC(=O)C=C1
inactive: outcome [15]

N#C/C(=C/c1ccc(O)c(O)c1)C(N)=S
inactive: Potency [3] | Potency [5] | outcome [6] | Potency [7] | Potency [9]
